# What was measured:
# [1] = target: Platelet-derived growth factor receptor beta (Homo sapiens) (UniProt P09619); conditions: at 1 µM;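 also: each value is a mean percent inhibition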
# [2] = target: Tyrosine-protein kinase FRK (Homo sapiens) (UniProt P42685); conditions: at 0.1 µM
# [3] = target: Tyrosine-protein kinase FRK (Homo sapiens) (UniProt P42685); conditions: at 1 µM
# [4] = target: Protein-tyrosine kinase 2-beta (Homo sapiens) (UniProt Q14289); conditions: at 0.1 µM
# [5] = target: Protein-tyrosine kinase 2-beta (Homo sapiens) (UniProt Q14289); conditions: at 1 µM
# [6] = target: Proto-oncogene tyrosine-protein kinase receptor Ret (Homo sapiens) (UniProt P07949); conditions: at 0.1 µM
# Chain of Proto-oncogene tyrosine-protein kinase receptor Ret (Homo sapiens) (P07949 whole entry): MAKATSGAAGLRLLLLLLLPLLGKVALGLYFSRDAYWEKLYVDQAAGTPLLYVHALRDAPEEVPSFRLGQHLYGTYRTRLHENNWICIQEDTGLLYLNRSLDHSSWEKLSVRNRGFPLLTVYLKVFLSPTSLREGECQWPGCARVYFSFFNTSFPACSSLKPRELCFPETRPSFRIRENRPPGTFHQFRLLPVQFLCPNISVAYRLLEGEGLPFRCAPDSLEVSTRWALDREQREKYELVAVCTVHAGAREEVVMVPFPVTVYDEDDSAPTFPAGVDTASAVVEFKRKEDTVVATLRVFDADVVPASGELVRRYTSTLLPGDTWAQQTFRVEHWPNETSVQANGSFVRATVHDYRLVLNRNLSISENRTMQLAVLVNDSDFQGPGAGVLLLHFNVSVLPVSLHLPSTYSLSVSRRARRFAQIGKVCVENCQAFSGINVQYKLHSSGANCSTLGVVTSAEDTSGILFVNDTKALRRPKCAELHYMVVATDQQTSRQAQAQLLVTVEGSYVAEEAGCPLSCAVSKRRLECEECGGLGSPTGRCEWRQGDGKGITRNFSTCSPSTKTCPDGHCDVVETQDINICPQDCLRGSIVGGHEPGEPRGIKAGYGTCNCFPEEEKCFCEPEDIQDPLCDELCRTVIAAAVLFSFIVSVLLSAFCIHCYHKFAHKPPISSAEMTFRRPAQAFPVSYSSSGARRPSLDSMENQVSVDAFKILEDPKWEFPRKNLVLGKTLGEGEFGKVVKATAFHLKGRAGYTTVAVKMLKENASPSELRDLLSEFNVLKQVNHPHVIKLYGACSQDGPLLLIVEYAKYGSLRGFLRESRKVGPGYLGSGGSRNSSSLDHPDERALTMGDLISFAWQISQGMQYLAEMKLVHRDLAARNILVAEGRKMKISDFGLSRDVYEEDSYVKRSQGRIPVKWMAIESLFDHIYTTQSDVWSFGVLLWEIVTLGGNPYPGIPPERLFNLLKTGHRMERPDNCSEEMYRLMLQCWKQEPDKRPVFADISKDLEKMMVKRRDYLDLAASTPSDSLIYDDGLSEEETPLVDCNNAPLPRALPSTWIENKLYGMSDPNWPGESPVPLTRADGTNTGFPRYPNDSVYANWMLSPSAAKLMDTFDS
# [7] = target: Proto-oncogene tyrosine-protein kinase receptor Ret (Homo sapiens) (UniProt P07949); conditions: at 1 µM
# [8] = tested on: Proto-oncogene tyrosine-protein kinase receptor Ret (Homo sapiens), P07949 [V804L]; conditions: at 0.1 µM
# Chain of Proto-oncogene tyrosine-protein kinase receptor Ret (Homo sapiens), P07949 [V804L] (P07949 whole entry V804L): as the sequence (P07949 whole entry) above, with V804L counted along it
# [9] = tested on: Proto-oncogene tyrosine-protein kinase receptor Ret (Homo sapiens), P07949 [V804L]; conditions: at 1 µM
# [10] = tested on: Proto-oncogene tyrosine-protein kinase receptor Ret (Homo sapiens), P07949 [Y791F]; conditions: at 0.1 µM
# Chain of Proto-oncogene tyrosine-protein kinase receptor Ret (Homo sapiens), P07949 [Y791F] (P07949 whole entry Y791F): as the sequence (P07949 whole entry) above, with Y791F counted along it
# Chain of Platelet-derived growth factor receptor beta (Homo sapiens) (P09619 whole entry): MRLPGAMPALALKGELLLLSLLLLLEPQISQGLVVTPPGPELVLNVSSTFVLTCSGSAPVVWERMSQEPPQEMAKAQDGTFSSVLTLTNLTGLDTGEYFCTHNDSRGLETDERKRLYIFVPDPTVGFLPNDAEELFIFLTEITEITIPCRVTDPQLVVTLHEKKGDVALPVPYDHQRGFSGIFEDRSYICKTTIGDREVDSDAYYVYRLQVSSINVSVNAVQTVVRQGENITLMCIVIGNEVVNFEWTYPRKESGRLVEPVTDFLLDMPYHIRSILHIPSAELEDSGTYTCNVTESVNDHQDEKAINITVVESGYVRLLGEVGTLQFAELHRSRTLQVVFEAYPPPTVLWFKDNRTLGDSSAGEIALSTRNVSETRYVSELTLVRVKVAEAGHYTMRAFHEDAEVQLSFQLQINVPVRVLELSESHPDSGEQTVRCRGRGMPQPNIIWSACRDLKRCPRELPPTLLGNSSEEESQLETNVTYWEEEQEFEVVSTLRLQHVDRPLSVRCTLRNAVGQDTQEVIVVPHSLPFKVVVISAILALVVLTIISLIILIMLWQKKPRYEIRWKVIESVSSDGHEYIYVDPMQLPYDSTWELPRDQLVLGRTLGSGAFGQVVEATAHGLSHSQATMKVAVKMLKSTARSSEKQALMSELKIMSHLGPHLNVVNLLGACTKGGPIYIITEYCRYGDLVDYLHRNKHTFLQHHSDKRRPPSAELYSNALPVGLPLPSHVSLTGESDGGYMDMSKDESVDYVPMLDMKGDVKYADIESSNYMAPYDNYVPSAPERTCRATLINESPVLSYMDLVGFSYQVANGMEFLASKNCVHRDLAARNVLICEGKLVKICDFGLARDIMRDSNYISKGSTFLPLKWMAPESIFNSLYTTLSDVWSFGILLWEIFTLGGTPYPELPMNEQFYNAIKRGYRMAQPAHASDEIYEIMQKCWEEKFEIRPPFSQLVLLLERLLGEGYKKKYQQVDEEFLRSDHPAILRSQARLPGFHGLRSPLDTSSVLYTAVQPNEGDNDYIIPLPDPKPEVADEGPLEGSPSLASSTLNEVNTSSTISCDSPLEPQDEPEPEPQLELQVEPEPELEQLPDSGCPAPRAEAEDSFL
# Chain of Tyrosine-protein kinase FRK (Homo sapiens) (P42685 whole entry): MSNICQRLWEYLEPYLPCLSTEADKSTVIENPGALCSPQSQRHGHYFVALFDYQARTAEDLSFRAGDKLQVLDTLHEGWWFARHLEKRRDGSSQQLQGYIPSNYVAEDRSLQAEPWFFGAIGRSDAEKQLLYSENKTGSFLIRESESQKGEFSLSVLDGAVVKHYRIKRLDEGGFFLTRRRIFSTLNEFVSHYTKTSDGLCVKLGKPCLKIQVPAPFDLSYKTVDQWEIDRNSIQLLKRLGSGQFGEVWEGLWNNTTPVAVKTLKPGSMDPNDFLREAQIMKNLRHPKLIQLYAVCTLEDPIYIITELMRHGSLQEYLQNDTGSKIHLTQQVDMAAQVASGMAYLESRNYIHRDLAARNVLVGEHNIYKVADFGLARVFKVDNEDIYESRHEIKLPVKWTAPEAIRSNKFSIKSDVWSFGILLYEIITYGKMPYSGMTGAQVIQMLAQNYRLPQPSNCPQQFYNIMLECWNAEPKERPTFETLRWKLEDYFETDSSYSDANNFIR
# Chain of Protein-tyrosine kinase 2-beta (Homo sapiens) (Q14289 whole entry, looked up): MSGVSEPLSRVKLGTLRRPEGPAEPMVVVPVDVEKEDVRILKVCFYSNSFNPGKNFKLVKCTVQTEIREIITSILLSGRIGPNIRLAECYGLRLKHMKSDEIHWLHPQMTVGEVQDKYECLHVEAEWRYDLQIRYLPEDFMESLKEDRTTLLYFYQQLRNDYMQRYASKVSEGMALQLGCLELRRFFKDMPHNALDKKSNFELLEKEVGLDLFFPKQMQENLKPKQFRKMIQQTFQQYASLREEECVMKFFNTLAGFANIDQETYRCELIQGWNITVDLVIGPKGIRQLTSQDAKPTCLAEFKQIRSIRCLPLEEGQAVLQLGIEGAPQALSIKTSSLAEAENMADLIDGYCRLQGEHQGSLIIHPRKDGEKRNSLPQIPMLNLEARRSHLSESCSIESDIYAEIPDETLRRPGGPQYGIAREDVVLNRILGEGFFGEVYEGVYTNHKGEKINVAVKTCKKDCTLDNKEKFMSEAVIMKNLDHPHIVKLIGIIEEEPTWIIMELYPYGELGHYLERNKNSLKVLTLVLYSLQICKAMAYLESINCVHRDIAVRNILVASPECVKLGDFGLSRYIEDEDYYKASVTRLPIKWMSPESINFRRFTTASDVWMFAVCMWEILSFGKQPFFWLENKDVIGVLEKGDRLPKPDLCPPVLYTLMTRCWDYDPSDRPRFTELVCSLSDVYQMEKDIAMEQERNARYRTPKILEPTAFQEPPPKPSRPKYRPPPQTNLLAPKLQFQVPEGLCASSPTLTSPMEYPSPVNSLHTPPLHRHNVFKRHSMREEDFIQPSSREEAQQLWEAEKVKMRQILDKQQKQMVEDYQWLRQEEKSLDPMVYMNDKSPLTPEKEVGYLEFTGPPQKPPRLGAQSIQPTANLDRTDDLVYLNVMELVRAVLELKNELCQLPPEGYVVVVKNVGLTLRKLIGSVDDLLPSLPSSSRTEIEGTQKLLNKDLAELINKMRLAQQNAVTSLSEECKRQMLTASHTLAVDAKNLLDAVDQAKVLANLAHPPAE
SMILES,inhibition [1] [%],inhibition [2] [%],inhibition [3] [%],inhibition [4] [%],inhibition [5] [%],inhibition [6] [%],inhibition [7] [%],inhibition [8] [%],inhibition [9] [%],inhibition [10] [%]
NS(=O)(=O)c1ccc(N/N=C2\C(=O)Nc3ccc(Cl)cc32)cc1,36.7,1.76,1.45,6.41,14,-0.09,14.5,8.27,41.6,2.06
NS(=O)(=O)c1cccc(Nc2cc(-c3ccc(F)cc3)n[nH]2)c1,38,1.05,2.07,7.64,12.6,4.74,17.9,5.42,25.3,3.26
OCc1ccc(-c2nc(-c3ccccn3)c(-c3ccc4c(c3)OCO4)[nH]2)cc1,11,2.25,2.05,12,13.1,4.72,4.99,4.41,1.05,12.3
COc1cc(/C=N/Nc2ncnc3c2cnn3C(C)C)ccc1O,45.1,2.61,1.87,8.31,21.9,61.1,85.4,14.1,53.9,54
CCCN1CCCC(c2ccc(Nc3nc(Nc4cc(F)ccc4C(N)=O)c4cc[nH]c4n3)c(OC)c2)C1 (stereo not given),32.2,7.2,20.5,96,97.7,8.63,20.9,10.1,41.6,8.67
COc1cccc(-n2ncc3c(N/N=C/c4ccc(S(C)(=O)=O)cc4)ncnc32)c1,78.1,0.47,3.05,3.04,5.9,11.4,30.7,4.8,8.24,14.1
Cc1cc(-c2ccccn2)cc(C)c1/C=C/c1cncc(-c2nn[nH]n2)c1,13.4,1.59,4.57,3.75,13.3,5.88,5.38,3.85,5.09,5.19
COc1cccc(-n2ncc3c(N/N=C/c4ccc(C)cc4)ncnc32)c1,21.1,2.86,5.6,4.06,15.8,3,11.5,3.72,10.2,4.38
Nc1nccc(C#Cc2cncnc2Nc2ccc(OCc3cccc(F)c3)c(Cl)c2)n1,11.6,2.59,0.85,8.24,14.2,1.17,5.76,10.1,15,4.88
C[C@@H](Oc1cc(-n2cnc3ccc(OC[C@@H](O)CO)cc32)sc1C(N)=O)c1ccccc1Cl,54.6,0.8,2.17,-2.91,-1.09,0.87,7.49,2.02,5.35,-0.83
Cc1ccc(Nc2ccnc(Nc3cccc(C(N)=O)c3)n2)cc1O,79.7,48.6,87.6,9.71,47.8,73.5,85.7,11.7,49.7,74.6
CN(C)C(=O)O[C@@H]1CN[C@@H](C#Cc2cc3ncnc(Nc4ccc(OCc5cccc(F)c5)c(Cl)c4)c3s2)C1,9.98,0.71,2.18,-3.27,3.14,3.72,4.94,0.31,-0.74,3.85
NC(=O)c1sc(-n2cnc3ccccc32)cc1OCc1ccccc1Br,14.4,2.57,3.29,7.34,6.52,9.37,12.7,3.43,5.79,5.9
COC(=O)c1cncc(/C=C/c2c(C)cc(O)cc2C)c1,36.7,2.26,6.54,9.3,10.1,2.45,5.3,2.74,7.8,0.65
COc1cc2ncn(-c3cc(OCc4ccccc4S(C)(=O)=O)c(C#N)s3)c2cc1OC,78.1,3.38,4.36,12,25.6,18.2,63.7,11.3,53.6,23.2
CCOc1nccc2c1nc(-c1nonc1N)n2CC,20.2,1.66,-0.64,5.11,7.29,5.47,12.3,8.5,20.2,9.76
Cc1ccc2c(c1)/C(=N/Nc1ccc(S(N)(=O)=O)cc1)C(=O)N2,31.7,-0.61,0.7,1.76,0.28,3.85,18.8,7.64,35.4,8.06
